Most compounds without a hit are left out; they make up all but 7.3% or so of the library.
VACV mCherry inh: vaccinia inhibition (mCherry reporter) | Vaccinia virus mCherry reporter infection, fluorescence | 310,000 compounds, 0.63% hits | Potency, µM (top dose mostly 36.5 µM), actives largely listed as inhibitors | AID 720579; calls by dose curve; tested in A549 cells; further: nearly all actives have a fitted effect of over 35% in size
FMDV inh: antivirals against foot and mouth disease virus; FMDV antiviral cell-based qHTS; Potency, µM (highest dose often 57.9 µM), actives largely listed as inhibitors; 410,000 compounds, 1.2% hits; AID 1159524; calls by dose curve; tested in HEK293T cells; further: read-out not given here; nearly all actives have a fitted effect of over 45% in size
Vaccinia Venus: vaccinia inhibition (Venus reporter); Vaccinia virus Venus reporter expression, fluorescence; Potency, µM (highest dose often 36.5 µM), most hits filed as inhibitors; 330,000 compounds, 0.46% hits; AID 720580; calls by dose curve; tested in A549 cells; further: nearly all actives have a fitted effect of over 30% in size
HCV inhibitor: HCV inhibition | Huh7.5.1 HCVcc-Cre infection, luciferase reporter, 44 h | Potency, µM (series often up to 41.8 µM), usual class: inhibitors | 340,000 compounds, 3.4% hits | AID 651820; active means well fitted inhibition curve with a large enough effect; inconclusive means small, poorly fitted or top-dose-only effect, or another doubt; inactive means no such curve, though single readings can be large or run the other way
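Cells seeded at 1,000/well and cultured 4 h, then compounds added followed by HCVcc-Cre virus (~0.5 moi). After 44 h further culture, luciferase substrate was added, plates held 15 min at room temperature, and luminescence read for 15 sec.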
HCMV inh: blocks human cytomegalovirus replication | HFF cells, HCMV-luciferase reporter, 72 h; stronger effect = lower value | activity change, negative = inhibition, % at 57.5 µM | 410,000 compounds, 4.5% hits | AID 1259415; in the data active means activity change below about -60%; inconclusive means no clear call, values can overlap the other calls; inactive means above about -39%
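Human foreskin fibroblasts infected with luciferase-reporter HCMV at MOI 1 PFU/cell, compounds at two doses. Luciferase measured 72 h post infection; normalized to buffer-only basal and Salinomycin (10uM) controls.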
Of the large screens only hits and unclear results are named; the others gave an inactive call; ! = not active in a repeat.

CSc1ccc(C(=O)C2CCCN(S(=O)(=O)N(C)C)C2)cc1 (stereo not drawn)	FMDV inh inconclusive
N#Cc1ccccc1OCC(=O)N1CCN(S(=O)(=O)c2ccc(Cl)cc2)CC1	none (no result: VACV mCherry inh, Vaccinia Venus)
C/C(=N\NC(=O)c1n[nH]c2c1CCC2)c1cccs1	HCMV inh -91
CCOc1nc2ccccc2cc1C=O	HCMV inh -72.9
CCc1ccc2oc(-c3ccc(OC)cc3)cc(=Nc3c(C)n(C)n(-c4ccccc4)c3=O)c2c1	HCV inhibitor 10µM, HCMV inh inconclusive (no result: VACV mCherry inh, Vaccinia Venus)
CCOc1cc(N2CCOCC2)c(OCC)cc1NC(=O)Cc1ccccc1OC	HCMV inh -61 (no result: VACV mCherry inh)
CCCc1[nH]nc2c1C(c1ccccc1OC)C(C#N)=C(N)O2 (stereo not drawn)	FMDV inh 28µM
COc1ncc2nc(-c3ccc(F)cc3)c(=O)n(C)c2n1	none (no result: VACV mCherry inh, Vaccinia Venus, HCV inhibitor, HCMV inh)
CCN(CC(=O)NCc1ccc(Cl)cc1)C(=O)CCOc1ccccc1C	VACV mCherry inh inconclusive, HCV inhibitor inconclusive
COc1cccc(NC(=O)CN2C(=O)NC(Cc3c[nH]c4ccccc34)C2=O)c1 (stereo not drawn)	none
CCOC(=O)c1c(-c2ccccc2)oc2ccc(NS(=O)(=O)c3ccc(C)cc3C)cc12	none (no result: HCV inhibitor)
CCOc1ccc(C(=O)N2CCN(Cc3cc(=O)n4nc(-c5ccccc5Cl)sc4n3)CC2)cc1	none (no result: HCV inhibitor)
Nc1ccc2nc(-c3ccccc3)sc2c1	FMDV inh 10µM, HCV inhibitor inconclusive
Cc1cc(C)cc(N(CCC#N)C(=O)CSc2nc3ccccc3c(=O)[nH]2)c1	none
O=C(NC1=C(Nc2ccc(Cl)cc2)C(=O)c2ccccc2C1=O)c1ccccc1	VACV mCherry inh 28.2µM, Vaccinia Venus inconclusive, HCV inhibitor inconclusive, HCMV inh -64.5
NC(=O)C1CCN(c2nc(-c3cccs3)cs2)CC1	none (no result: VACV mCherry inh, Vaccinia Venus, HCV inhibitor, HCMV inh)
CCOC(=O)CNC(=O)C(Cc1ccccc1)NC(=O)OCc1ccccc1 (stereo not drawn)	none (no result: VACV mCherry inh, Vaccinia Venus)
CCNC(=S)NN=C1c2ccccc2-c2ccccc21	HCV inhibitor 15.8µM
CC1(C)N=C(N)N=C(N)N1c1ccc(OCC(=O)N2CCOCC2)c(Cl)c1	VACV mCherry inh inconclusive, Vaccinia Venus inconclusive, HCMV inh -101 (no result: HCV inhibitor)
O=[N+]([O-])c1cccc(/C=C/c2ccc3cccc(O)c3n2)c1	VACV mCherry inh inconclusive
CCCN(C(=O)CSc1cc(-c2ccccc2)c2ccc(OC)cc2n1)C1CCS(=O)(=O)C1 (stereo not drawn)	none
CCc1cc(C(=O)NNC(=O)CCN2CCN(c3ccccc3)CC2)sc1C	none (no result: VACV mCherry inh, Vaccinia Venus)
Oc1ccccc1-c1nc(NCC2CCCO2)c2ccccc2n1 (stereo not drawn)	FMDV inh inconclusive, HCV inhibitor 12.6µM
COc1ccc(C(CNc2ccc(S(=O)(=O)N3CCN(C)CC3)cc2[N+](=O)[O-])N(C)C)cc1 (stereo not drawn)	HCV inhibitor 10µM
COc1nnc(-c2ccc(N3CCCCC3)c(NC(=O)C3CCCCC3)c2)c2ccccc12	FMDV inh inconclusive, HCMV inh -101
Cc1ccc(S(=O)(=O)N2CCN(C(=O)C3CC3C)CC2)c(C)c1 (stereo not drawn)	none
CCN(CC(=O)NCc1cccs1)C(=O)CCOc1ccccc1C	HCMV inh -97
COc1cc2ccccc2cc1C(=O)Nc1ccc(Cc2ccncc2)cc1	HCV inhibitor 10µM (no result: VACV mCherry inh, Vaccinia Venus)
Cc1cccc(NC(=O)c2oc3ccc(S(=O)(=O)N4CCOCC4)cc3c2C)c1C	FMDV inh inconclusive, HCV inhibitor 10µM (no result: VACV mCherry inh, Vaccinia Venus)
O=C(Nc1sc(-c2ccccc2)cc1C(=O)O)c1ccccc1	VACV mCherry inh inconclusive
Cc1cc(-c2ccc(C)c(S(=O)(=O)Nc3cc(C)on3)c2)on1	none (no result: VACV mCherry inh, Vaccinia Venus)
Cc1ccc(C)c(Cn2c3ccccc3c3cnn(CC(=O)NCCCN4CCCCC4)c(=O)c32)c1	HCV inhibitor inconclusive, HCMV inh -79.2 (no result: VACV mCherry inh, Vaccinia Venus)
COc1ccc(NC(=O)Cn2c(=O)n(Cc3ccccc3Cl)c(=O)c3cc(OC)c(OC)cc32)cc1OC	none (no result: HCV inhibitor)
COc1ccc(N2CCN(C(=O)COC(=O)c3ccc(-n4nc(C)cc4C)cc3)CC2)cc1	none (no result: VACV mCherry inh, Vaccinia Venus)
Cc1ccc(C(=O)Nc2ccc(Br)cc2)cc1S(=O)(=O)NCc1ccccc1	VACV mCherry inh inconclusive, Vaccinia Venus inconclusive, HCMV inh -69 (no result: HCV inhibitor)
O=C(c1ccc(Oc2ccc([N+](=O)[O-])cc2)cc1)N1CCCCCC1	HCV inhibitor 25.1µM
COC(=O)[C@]12OC[C@]34C([C@@H](O)[C@@H]1O)[C@]1(C)CC(=O)C(O)=C(C)[C@@H]1C[C@H]3OC(=O)[C@H](O)[C@@H]24 (stereo partly drawn)	VACV mCherry inh inconclusive, FMDV inh inconclusive, Vaccinia Venus 0.89µM, HCV inhibitor inconclusive, HCMV inh inconclusive
C=C1C(=O)O[C@@H]2[C@H]3O[C@]3(C)CC/C=C(\C)CC[C@@H]12	FMDV inh 31.6µM!
CCCCCCN(C(=O)CCCCCN1C(=O)NC(c2ccc(-c3ccccc3)cc2)C(C(=O)OCc2ccccc2)=C1C)C(C(=O)NCCCC)c1ccc(OCC(=O)OC)c(C(=O)OC)c1 (stereo not drawn)	none (no result: VACV mCherry inh, FMDV inh, Vaccinia Venus, HCV inhibitor)
CC(=NNC(=S)Nc1ccccc1Cl)c1ccccn1	VACV mCherry inh inconclusive, Vaccinia Venus inconclusive, HCV inhibitor inconclusive, HCMV inh -99
Cc1ccc(S(=O)(=O)N(C)C)cc1NC(=O)C(C)OC(=O)C1CCCCC1 (stereo not drawn)	HCMV inh inconclusive
Oc1c(C(c2ccccc2)N2CCc3ccccc3C2)sc2ncnn12 (stereo not drawn)	HCV inhibitor inconclusive
COc1ccccc1NS(=O)(=O)c1ccc(NN=C2CCCC2)c([N+](=O)[O-])c1	HCV inhibitor inconclusive, HCMV inh -78.7
N#Cc1ccc(NC(=O)Nc2ccc(Cl)cc2)cc1	VACV mCherry inh inconclusive, FMDV inh inconclusive, Vaccinia Venus 11.2µM, HCV inhibitor inconclusive, HCMV inh -100.6
CCN1CCc2c(sc(-n3cccc3)c2C(CCC(C)C)NC(=O)NCCC(=O)OC)C1 (stereo not drawn)	none (no result: HCV inhibitor)
CN(Cc1cccs1)C(=O)COc1ccc(-c2nnco2)cc1	HCMV inh -100 (no result: VACV mCherry inh, Vaccinia Venus)
O=C1C(Cl)=C(N2CCC(C(=O)O)CC2)C(=O)c2ccccc21	FMDV inh 35µM (no result: VACV mCherry inh, Vaccinia Venus, HCMV inh)
Clc1ccc(OCCN2CCN(c3ncnc4sccc34)CC2)cc1	FMDV inh inconclusive, HCV inhibitor 0.316µM, HCMV inh inconclusive (no result: VACV mCherry inh, Vaccinia Venus)
Cc1oc2ncn(CC(C)C)c(=O)c2c1C(=O)Nc1cc(F)ccc1F	none (no result: HCV inhibitor)
COc1cc(NC(=O)C2=C(N3CCOCC3)/C(=C/c3ccc(Cl)cc3)CC2)cc(OC)c1OC	FMDV inh inconclusive
CSc1ccccc1C(=O)OCC(=O)Nc1c(C)n(C)n(-c2ccccc2)c1=O	none (no result: HCV inhibitor)
CC(=O)c1c(C)nc2ccccn12	none (no result: VACV mCherry inh, Vaccinia Venus)
Cc1ccc(Nc2nc(-c3ccc(S(=O)(=O)N4CCOCC4)cc3)cs2)cc1Cl	VACV mCherry inh inconclusive, FMDV inh inconclusive, Vaccinia Venus inconclusive, HCMV inh -74

Compound activity as filed in PubChem BioAssay.
